# Experimental data as given in the supplement of paper PMC6555819.
# Key:
# Test in all cases: PBM binding z-score (relative to random genomic background probes); higher = stronger binding; sequences stand for … in GC…GCGATTGACAGCGTAGAATGAAGG
# [1] = system: PPARg:RXRa DBDmut IVT, anti-RXR (DBD mutation: RXRa K156A/R161A, NR concentration 270 nM, RXRa partner concentration 90 nM)
# Outline: (§1)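 On custom Agilent 4×180K arrays, double-stranded probes with 34-nt variable regions carried direct-repeat seeds, single-nucleotide variants, half-site ablations or random human genomic background. Ligand-free nuclear receptor dimers were applied for 1 h, and binding was read with antibodies against each partner (one per run). Binding z-scores come from regression-normalized fluorescence, with the random background probes as reference.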
# [2] = system: PPARg:RXRa IVT, anti-PPARg (NR concentration 270 nM, RXRa partner concentration 90 nM)
# Outline: as §1
# [3] = system: PPARg DBDmut:RXRa IVT, anti-PPARg (DBD mutation: PPARg1 K132A/R137A, NR concentration 270 nM, RXRa partner concentration 90 nM)
# Outline: as §1
# [4] = system: PPARg DBDmut IVT, anti-PPARg (DBD mutation: PPARg1 K132A/R137A, NR concentration 270 nM)
# Outline: as §1
# [5] = system: PPARg homodimer (NR concentration 180 nM)
# Outline: as §1
# [6] = system: PXR:RXRa (NR concentration 270 nM, RXRa partner concentration 90 nM)
# Outline: as §1
# [7] = system: PXR homodimer (NR concentration 270 nM)
# Outline: as §1
# [8] = system: RARa:RXR (NR concentration 270 nM, RXRa partner concentration 90 nM)
# Outline: as §1
# [9] = system: RARa homodimer (NR concentration 270 nM)
# Outline: as §1
# [10] = system: RARb:RXRa (NR concentration 270 nM, RXRa partner concentration 90 nM)
# Outline: as §1
# [11] = system: RARb homodimer (NR concentration 270 nM)
# Outline: as §1
# [12] = system: RARg:RXRa (NR concentration 270 nM, RXRa partner concentration 90 nM)
# Outline: as §1
# [13] = system: RARg homodimer (NR concentration 270 nM)
# Outline: as §1
# [14] = system: RXRa DBDmut IVT, anti-RXR (DBD mutation: RXRa K156A/R161A, NR concentration 90 nM)
# Outline: as §1
# [15] = system: RXRa homodimer (NR concentration 180 nM)
# Outline: as §1
# [16] = system: THRa:RXRa (NR concentration 90 nM, RXRa partner concentration 90 nM)
# Outline: as §1
# [17] = system: THRa homodimer (NR concentration 90 nM)
# Outline: as §1
# [18] = system: VDR homodimer (NR concentration 270 nM)
# Outline: as §1
Sequence,PBM binding z-score [1],PBM binding z-score [2],PBM binding z-score [3],PBM binding z-score [4],PBM binding z-score [5],PBM binding z-score [6],PBM binding z-score [7],PBM binding z-score [8],PBM binding z-score [9],PBM binding z-score [10],PBM binding z-score [11],PBM binding z-score [12],PBM binding z-score [13],PBM binding z-score [14],PBM binding z-score [15],PBM binding z-score [16],PBM binding z-score [17],PBM binding z-score [18]
ATCTCTAGGTACAGATAGTTCAGTGAATGCAAAT,-0.154,0.347,1.38,1.2,0.865,0.698,1.5,0.218,0.726,0.832,0.913,0.74,0.847,1.17,0.198,0.432,0.0409,1.65
CCTACTGGGCCACGAAAGGTCAATGATTCAGTGA,5.81,6.07,0.295,-0.781,2.45,4.54,0.206,4.68,0.747,4.09,4.81,4.94,4.64,0.165,4.81,3.66,0.66,0.883
CAAACTAGGACACGAAAGGTCAAAGTCGAATGAC,6.64,6.94,2.48,3.31,4.51,5.64,1.78,6.19,3.15,4.52,4.86,5.9,5.66,1.45,6.74,4.08,1.94,2.91
CCTAGCAGGCAAGGGTCACTCAAGCATTTCGCTT,0.337,0.835,-1.27,-1.7,1.35,2.99,-0.946,3.86,-0.178,3.31,3.46,4.12,3.63,0.602,4.6,2.36,-0.309,0.817
GCAGACACGTGAAACGCAGGTAACTCAGGGTGGC,-1.12,-0.582,-0.764,-0.343,-2.11,-0.819,-0.73,-0.666,-0.899,-0.551,-0.78,-0.43,-0.333,-0.425,-0.324,0.299,-0.673,-0.988
TCCTATAGGTAATACAGGTGAAAGTCGGCATCTA,2.84,2.12,0.665,0.687,0.164,0.43,-0.159,0.537,0.724,0.581,0.461,0.471,0.243,1.05,0.757,0.883,0.298,-0.333
AGTCAAAGTTCATCTCGGTAACGTAAGATATGCT,0.386,2.85,1.54,1.05,2.38,4.97,4.44,3.65,1.33,5.06,3.93,5.53,6.02,4.57,4.35,2.58,-0.318,4.92
ATCTCTAGGTAACCAAGTTCAGCGAATGCCGAAC,3.55,2.95,1.37,0.686,0.704,2.02,1.3,1.04,0.165,1.34,1.63,1.03,1.06,0.597,0.733,1.51,0.797,2.79
TCTGCTAGGTCAACGATGGACAGCTAATCTGCTA,3.88,4.29,1.56,0.358,1.08,1.32,-0.751,2.01,-0.131,3.97,2.79,3.82,4.71,0.955,2.5,2.86,0.203,-0.736
GGAACGAGGGCAAGTTCATAGCAGAGTTTGATGG,4.12,3.14,-0.982,-0.116,0.648,3.66,5.88,1.72,-0.259,3.37,2.84,2.99,3.16,3.64,2.16,2.35,0.375,5.08
CCTGCTGGGTCAATGGTCAGCTAAAGCAGCTCGC,2.51,3.15,-1.4,-0.684,0.557,0.874,-0.552,1.78,-0.395,3.29,2.5,3.24,3.33,0.787,2.48,1.26,-0.14,-0.211
TCATATAGGTAAAGGTTAAAGTCGAACGATATGA,3.98,4.07,1.37,1.86,1.53,2.1,0.481,3.21,1.26,2.67,2,2.68,2.28,1.27,3.91,1.81,-0.146,0.675
TAGCCTAGGCCAGATCGGGCCAGTATACGCTATA,-0.93,-0.678,-0.211,-0.658,-1.06,-0.946,-0.923,-0.593,-1.1,-0.396,-0.577,-0.451,-0.0912,-1.32,-0.625,0.522,-0.893,-0.924
ATCTGTAGGTAAGACTCAGTTCAGTGAAGAACGC,1.14,0.619,1.11,1.11,0.0779,1.18,1.28,0.421,0.498,0.161,0.419,0.15,-0.0533,0.0968,0.114,0.687,0.0437,0.939
GCGACTGGGGCAAAGCAGGTTCCCATAAGGTTGG,3.87,2.9,-1.3,-1.28,-0.328,-0.524,-0.517,-0.168,-1.06,0.44,0.109,-0.179,0.0897,-0.512,-0.314,1.38,-0.261,-0.513
TCTAGTTTGTCACGGAGGTCACACACGACGGGTA,1.88,3.07,0.895,1.64,2.96,4.44,1.91,4.55,1.86,3.54,4.23,4.3,4.16,1.65,4.54,3.6,2.96,3.15
ATCGAAAGGTCGACGAGGTGAGTCTACACCGTTT,0.545,2.03,1.28,0.606,1.13,3.31,0.495,3.84,0.442,3.98,3.08,4.01,3.95,1.04,4.04,3.99,1.04,0.956
TTACCAAGGTGAAGGACGTTGATCCCTCTGTAGA,1.55,2.11,0.655,-0.0196,0.106,0.213,-0.502,0.474,-0.478,1.26,0.644,0.43,0.524,-0.216,0.672,1.66,0.562,-0.106
ATCTCTAGGTTACAAGTTCAGTGAAAGAGAGGAC,4.27,4.41,1.99,3.28,2.22,2.38,2.41,2.03,1.88,2.69,2.77,2.81,2.37,1.65,1.76,2.02,1.48,2.9
CGAACTAGGTCAAGGACAGTGAGTCTCCGCACGC,8.24,8.49,4.66,1.15,1.2,0.826,-0.0553,1.87,-0.462,3.83,3,3.43,4.13,1.02,2.28,3.1,1.85,0.408
ACTAGCAAGCCAAGTTTGGGTCACTCAAACAAAG,-0.834,0.332,-1.3,-0.652,-0.225,0.253,-0.636,0.968,-0.901,0.801,1.51,0.717,0.562,-0.45,0.557,2.09,0.807,-0.115
TCCTATAGGTAAACAGGTGAAAGTCCGTAAGTTA,3.29,3.06,0.2,0.663,0.672,0.638,0.0288,0.69,0.325,0.692,0.829,0.269,0.132,1.06,0.667,0.77,0.418,0.275
CCTTACGGGTGACTCCAGGTTATAGCATCGGAGT,1.25,1.42,-0.537,-0.755,0.285,1.01,0.0547,1.22,-0.139,0.499,0.532,0.648,0.639,-0.594,0.973,3.65,0.215,0.0105
